Experiment [1] is described as follows: inhibitors of TNFa-induced NFkB p65 translocation, primary screen, imaging, HUVEC, MLSMR starter and 10KST1 sets (AID 438;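 active = inhibition above 20% together with a positive visual image hit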;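 also: compound added about 3h40 before a 20 min TNFalpha stimulation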;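 as to inhibition: signal is the nuclear over cytoplasmic p65 intensity ratio per well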). The conditions noted are these: HUVEC TNFa-induced p65 nuclear translocation; cell count: measured here: nuclei count (cytotoxicity indicator), at 2.08 µM; inhibition: at 2 µM, stronger effect = higher value, 0% TNFa-plus-vehicle, 100% no-TNFa wells.

Experiment [2] can be described thus: reduction of polyQ htt aggregates in cells – imaging, exon1htt(103Q)mCFP cells, high-content imaging, primary screen (AID 483;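 active = visual image review flags a hit and inhibition of aggregation exceeds 20%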;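 also: compound exposure lasted 3 days before fixation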;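 as to nuclei count: percent of the per-plate median nuclei count of sample wells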). The conditions noted are these: exon1htt(103Q)mCFP cell line, aggregate imaging, at 2 µM; inhibition of aggregation: stronger effect = higher value; nuclei count: measured here: cell count, toxicity.
Experiment [3] in a line: endothelial E-selectin expression blockers – imaging, HUVEC, immunofluorescence, MLSMR starter and 10KST1 sets, primary screen (AID 487;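 active = visually confirmed hit in the image check and inhibition above 20%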;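 as to inhibition: signal is fraction of cell area covered by stained E-selectin grains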;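 as to nuclei count: 100% = median nuclei count of all wells on the same plate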). The conditions noted are these: HUVEC TNFalpha-induced E-selectin immunofluorescence imaging, at 2 µM; inhibition: stronger effect = higher value; nuclei count: measured here: cell number, toxicity.
Experiment [4] concerns the target Voltage-gated potassium channel subunit beta-2 (Rattus norvegicus) (UniProt P62483). Nature of the experiment: inhibitors of rat Kvbeta2 reductase activity – biochemical, NADPH fluorescence, primary screen (AID 622;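 active = fluorescence slope higher than the sample average by over 3 SD, cut at about -0.22 in these data, passing the limit was not always enough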;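 also: slope of raw intensity against log time taken from 70 to 1610 s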). The conditions noted are these: recombinant KvBeta, 4-cyanobenzaldehyde reduction, at 10 µM, stronger effect = higher value.
Experiment [5] shares this target. Nature of the experiment: enhancers of rat Kvbeta2 NADPH turnover – biochemical, NADPH fluorescence, primary screen (AID 623;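 active = NADPH fluorescence slope more negative than the mean of all samples by about 3 SD, 99.7% confidence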;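 also: fluorescence intensity change per second fitted from 20 to 320 s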). The conditions noted are these: Recombinant KvBeta, NADPH fluorescence decrease slope, 10 min; at 10 µM; stronger effect = lower value.
Experiment [6] has as its target Alpha-2C adrenergic receptor (Homo sapiens) (UniProt P18825). Nature of the experiment: compounds altering alpha2C-coupled GIRK flux – cell-based, HEK293 alpha2C/GIRK1/2, thallium flux, primary screen (AID 624;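 active = fluorescence slope after compound addition differing from the mean of all screened samples at 99.7% confidence, in either direction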;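 also: slope of fluorescence ratio to pre-addition baseline per second over 15 to 24 s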). The conditions noted are these: thallium flux BTC fluorescence, at 10 µM, actives lie on both sides.
Experiment [7] is described as follows: blockers of RIG-like receptor reporter activation – cell-based, Sendai virus stimulus, luciferase, 10K MLSCN set, TLR/RLR signaling modifier project, primary screen (AID 602276).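 Also: firefly luciferase from ISG56 promoter only with Renilla not read in this screen; 0% = Sendai virus plus DMSO and 100% = medium plus DMSO without virus.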 The conditions noted are these: HEK293 RL24 IRF3 luciferase reporter, at 10 µM, stronger effect = higher value. In general terms: Reporter assays use an easily measured gene product as a stand-in for the process of interest.

The nature of experiment [8]: TLR3 IRF3 reporter activation blockers – cell-based, poly I:C stimulus, luciferase, 10K MLSCN set, primary screen (AID 602277;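 active = inhibition of the reporter signal at or above 50%; inactive = inhibition below 50%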). The conditions noted are these: HEK293-TLR3 RL24 IRF3 luciferase reporter, at 10 µM, stronger effect = higher value.

Molecules are shown by their SMILES. Activity calls are given as the source filed them.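 The calls were made as follows, unless noted: active = inhibition at or above 50% at 10 µM; inactive = inhibition below 50%.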

Alpha-2C adrenergic receptor (Homo sapiens), sequence (P18825 whole entry, looked up): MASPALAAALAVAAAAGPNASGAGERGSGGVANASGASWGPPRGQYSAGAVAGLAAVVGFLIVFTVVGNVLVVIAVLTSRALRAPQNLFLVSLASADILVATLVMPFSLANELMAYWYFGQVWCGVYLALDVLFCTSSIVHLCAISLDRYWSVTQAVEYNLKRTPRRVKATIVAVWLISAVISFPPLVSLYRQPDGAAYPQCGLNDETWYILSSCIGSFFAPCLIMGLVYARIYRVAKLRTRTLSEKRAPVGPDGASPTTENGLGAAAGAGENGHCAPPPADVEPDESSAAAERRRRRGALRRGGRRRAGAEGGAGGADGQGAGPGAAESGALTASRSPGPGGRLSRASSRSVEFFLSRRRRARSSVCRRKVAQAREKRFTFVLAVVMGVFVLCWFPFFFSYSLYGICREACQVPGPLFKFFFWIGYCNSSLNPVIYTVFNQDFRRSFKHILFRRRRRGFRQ
Voltage-gated potassium channel subunit beta-2 (Rattus norvegicus), sequence (P62483 whole entry, looked up): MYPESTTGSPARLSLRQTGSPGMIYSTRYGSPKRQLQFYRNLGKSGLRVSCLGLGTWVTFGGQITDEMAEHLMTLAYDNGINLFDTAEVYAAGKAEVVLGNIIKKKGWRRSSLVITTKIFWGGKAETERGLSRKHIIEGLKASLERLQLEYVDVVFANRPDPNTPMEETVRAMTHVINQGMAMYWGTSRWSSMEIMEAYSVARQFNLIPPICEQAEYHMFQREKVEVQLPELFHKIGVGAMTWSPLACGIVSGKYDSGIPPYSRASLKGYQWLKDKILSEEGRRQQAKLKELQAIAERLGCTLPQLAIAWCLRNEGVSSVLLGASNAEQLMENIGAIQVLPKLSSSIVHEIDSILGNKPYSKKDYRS

What is called inhibition is the change of the read-out against control, counted positive when it falls. In the case of `CC(=O)c1ccc(OCC(O)CN2CCN(CCO)CC2)cc1` (centres undefined), the cell count in experiment [1] was 605. Besides, the inhibition in experiment [1] was -6.1% (inactive); in experiment [3], -19.7% (inactive); in experiment [7], 13.3% (inactive); in experiment [8], 40.3% (inactive). The inhibition of aggregation in experiment [2] is -14.2% (inactive). The figures for the nuclei count in experiment [2] and in experiment [3] were 104% and 113%, respectively. Also, in experiment [4], the fluorescence slope is -0.549 (inactive). Besides, the NADPH fluorescence slope in experiment [5] was -2.9e-05 (inactive). In addition, the slope in experiment [6] is 0.00738 (inactive).
With `Cc1c(NC(=O)c2ccc(Br)o2)c(=O)n(-c2ccccc2)n1C`, in experiment [1], the cell count was found to be 366. The inhibition in experiment [1] is -5.9% (inactive); in experiment [3] it was -74% (inactive); in experiment [7], 9.74% (inactive); in experiment [8], 34.3% (inactive). Also, the inhibition of aggregation in experiment [2] was -13.4% (inactive). Moreover, the nuclei count in experiment [2] is 114%; in experiment [3] it was 129%. For the same molecule, in experiment [4], the fluorescence slope is -0.436 (inactive). Further, the NADPH fluorescence slope in experiment [5] was -2.6e-05 (inactive). Moreover, in experiment [6], the slope was 0.00344 (inactive).
In the case of `COc1cc(C2N=C(c3ccccc3)NO2)cc(Br)c1O` (centres undefined), the cell count in experiment [1] amounted to 770. Also, the inhibition in experiment [1] is 4.6% (inactive); in experiment [3], -121% (inactive); in experiment [7], -15.8% (inactive); in experiment [8], -15.1% (inactive). In experiment [2], the inhibition of aggregation is -13.7% (inactive). Moreover, the nuclei count amounted to 94.3% in experiment [2] and 108% in experiment [3]. For the same molecule, the fluorescence slope in experiment [4] was -0.546 (inactive). In addition, the NADPH fluorescence slope in experiment [5] is 2.2e-05 (inactive). The slope in experiment [6] was 0.00675 (inactive).
Turning to `COc1ccc(-c2nc(CS(=O)CC(=O)NCc3ccccn3)c(C)o2)cc1` (centres undefined), in experiment [1], the cell count is 518. Further, the inhibition in experiment [1] is 1.9% (inactive); in experiment [3] it was -25.4% (inactive); in experiment [7], 44.5% (inactive); in experiment [8] it was 9.92% (inactive). Besides, the inhibition of aggregation in experiment [2] was -23.1% (inactive). The nuclei count in experiment [2] worked out at 104%; in experiment [3], 99.7%. The fluorescence slope in experiment [4] was -0.527 (inactive). Further, the NADPH fluorescence slope in experiment [5] is -1.1e-05 (inactive). Besides, the slope in experiment [6] is 0.00839 (inactive).
Take `O=C1N(c2ccccc2)C2CS(=O)(=O)CC2N1c1ccc(Br)cc1` (centres undefined): the cell count in experiment [1] was 566. The inhibition in experiment [1] was -12.3% (inactive); in experiment [3], -32.1% (inactive); in experiment [7], 6.69% (inactive); in experiment [8], 17.5% (inactive). In addition, in experiment [2], the inhibition of aggregation is 4% (inactive). Also, the nuclei count turned out to be 88.5% in experiment [2] and 127% in experiment [3]. Moreover, the fluorescence slope in experiment [4] was -0.432 (inactive). Further, the NADPH fluorescence slope in experiment [5] was -1.5e-05 (inactive). In experiment [6], the slope is 0.00616 (inactive).
For `CC(C)OC(=O)c1ccc(OC(=O)c2cccnc2)cc1`, the cell count in experiment [1] stood at 424. Moreover, the inhibition was 3.3% (inactive) in experiment [1], 12.1% (inactive) in experiment [3], -2.15% (inactive) in experiment [7] and -5.2% (inactive) in experiment [8]. In addition, the inhibition of aggregation in experiment [2] was -5.5% (inactive). Moreover, the nuclei count in experiment [2] turned out to be 107%; in experiment [3], 104%. Further, in experiment [4], the fluorescence slope is -0.429 (inactive). Also, in experiment [5], the NADPH fluorescence slope is -6.3e-05 (inactive). The slope in experiment [6] was 0.00544 (inactive).
Take `COC(=O)C(CC(C)C)NC(=O)CSc1nc(-c2ccccc2)c(C#N)c(=O)[nH]1` (centres undefined): the cell count in experiment [1] came to 467. The inhibition in experiment [1] is -10.9% (inactive); in experiment [3] it was -3.8% (inactive); in experiment [7], 15.4% (inactive); in experiment [8] it was 28.8% (inactive). In experiment [2], the inhibition of aggregation is -13% (inactive). Also, the nuclei count in experiment [2] was found to be 64.5%; in experiment [3] it was 81.7%. Also, in experiment [4], the fluorescence slope was -0.402 (inactive). Moreover, the NADPH fluorescence slope in experiment [5] was -0.000101 (inactive). The slope in experiment [6] is 0.0059 (inactive).
As for `COc1cc(C(=O)Nc2ccc(-n3cnnn3)c(C)c2)cc(OC)c1OC`, in experiment [1], the cell count worked out at 302. Moreover, the inhibition in experiment [1] is 5.8% (inactive); in experiment [3], -94.5% (inactive); in experiment [7], -0.467% (inactive); in experiment [8], 20.8% (inactive). For the same molecule, the inhibition of aggregation in experiment [2] was 11.6% (inactive). The nuclei count in experiment [2] came out at 90%; in experiment [3] it was 149%. Further, the fluorescence slope in experiment [4] is -0.617 (inactive). Moreover, the NADPH fluorescence slope in experiment [5] was 3e-06 (inactive). Also, the slope in experiment [6] is 0.00564 (inactive).
For the molecule `Cc1ccccc1OCCCN1C(=O)C(=O)c2cccc(C)c21`, in experiment [1], the cell count amounted to 833. The inhibition is 3.7% (inactive) in experiment [1], -81.4% (inactive) in experiment [3], 5.45% (inactive) in experiment [7] and -4.08% (inactive) in experiment [8]. Moreover, the inhibition of aggregation in experiment [2] is 5% (inactive). Further, the nuclei count in experiment [2] was determined as 108%; in experiment [3], 113%. Further, the fluorescence slope in experiment [4] was -0.575 (inactive). Further, the NADPH fluorescence slope in experiment [5] was -5e-05 (inactive). Besides, the slope in experiment [6] is 0.00604 (inactive).
In the case of `O=C(CCn1c(=O)oc2ccccc21)N1CCCCCC1`, the cell count in experiment [1] came to 776. Moreover, the inhibition was -23.3% (inactive) in experiment [1], -26.2% (inactive) in experiment [3], -8.11% (inactive) in experiment [7] and -6.91% (inactive) in experiment [8]. The inhibition of aggregation in experiment [2] was -23.8% (inactive). For the same molecule, the nuclei count in experiment [2] and in experiment [3] was 123% in each case. In addition, in experiment [4], the fluorescence slope was -0.316 (inactive). Also, the NADPH fluorescence slope in experiment [5] is -5.9e-05 (inactive). Moreover, the slope in experiment [6] was 0.00656 (inactive).
Take `N#Cc1cnc(SCCc2ccccc2)nc1N`: the cell count in experiment [1] amounted to 630. Further, the inhibition in experiment [1] is -13.1% (inactive); in experiment [3], -14.8% (inactive); in experiment [7], -34% (inactive); in experiment [8] it was -61.8% (inactive). Further, the inhibition of aggregation in experiment [2] was -5.2% (inactive). Besides, the nuclei count in experiment [2] stood at 93.9%; in experiment [3], 108%. Moreover, the fluorescence slope in experiment [4] is -0.291 (inactive). The NADPH fluorescence slope in experiment [5] is -5.5e-05 (inactive). Also, the slope in experiment [6] is 0.00492 (inactive).
In the case of `Cc1nc2c(C(=O)O)cnn2c(C)c1Cc1ccccc1F`, the cell count in experiment [1] was determined as 606. In addition, the inhibition in experiment [1] is -12.2% (inactive); in experiment [3], -44.9% (inactive); in experiment [7] it was -2.88% (inactive); in experiment [8], -3.96% (inactive). Besides, the inhibition of aggregation in experiment [2] was 11.2% (inactive). Besides, the nuclei count in experiment [2] turned out to be 77.3%; in experiment [3], 105%. Further, the fluorescence slope in experiment [4] was -0.406 (inactive). For the same molecule, the NADPH fluorescence slope in experiment [5] was 4.6e-06 (inactive). For the same molecule, the slope in experiment [6] was 0.00393 (inactive).
In the case of `CCOC(=O)C(C#N)C(c1cccnc1)c1c(C)[nH][nH]c1=O` (centres undefined), in experiment [1], the cell count came to 710. Besides, the inhibition was -7.5% (inactive) in experiment [1], -131% (inactive) in experiment [3], 6.49% (inactive) in experiment [7] and 9.18% (inactive) in experiment [8]. In experiment [2], the inhibition of aggregation was -3.8% (inactive). Also, the nuclei count in experiment [2] worked out at 93%; in experiment [3] it was 101%. The fluorescence slope in experiment [4] was -0.325 (inactive). Besides, the NADPH fluorescence slope in experiment [5] is -3.9e-05 (inactive). Besides, in experiment [6], the slope is 0.0052 (inactive).
In the case of `CC(CC(=O)NC1CCSC1=O)c1ccccc1` (centres undefined), the cell count in experiment [1] turned out to be 396. Also, the inhibition is -4.2% (inactive) in experiment [1], -43.3% (inactive) in experiment [3], -7.84% (inactive) in experiment [7] and 17% (inactive) in experiment [8]. The inhibition of aggregation in experiment [2] was 8.2% (inactive). Further, the nuclei count was 102% in experiment [2] and 124% in experiment [3]. Moreover, in experiment [4], the fluorescence slope is -0.452 (inactive). Moreover, in experiment [5], the NADPH fluorescence slope was 3.8e-05 (inactive). In experiment [6], the slope was 0.00567 (inactive).

(Values after PubChem BioAssay.)
